# This is part of a sample that, as a whole, favours compounds with a hit. Of some 83,000 tested, about 20% had one in any assay.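 The endpoint reported here, percent growth, reads 100 for growth as untreated, 0 for no net growth and -100 for all cells dead.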 A number with no mark means an inactive call. Active and inactive are the calls of the source. Rule for the calls: active = growth percent below 10; inactive = the rest.
# How the values were obtained:
# Experiment in all cases: NCI-60 one-dose screen, 48 h (100 = growth as untreated, 0 = no growth, -100 = all killed)
# Conditions in all cases: 10 µM unless noted
# [1] = tested on: NCI-H23 lung
# [2] = tested on: NCI-H226 lung
# [3] = tested on: NCI-H322M lung
# [4] = tested on: HOP-62 NSCLC
# [5] = tested on: NCI-H460 lung
# [6] = tested on: NCI-H522 lung
# [7] = tested on: A549/ATCC NSCLC
# [8] = tested on: 786-0 renal
# [9] = tested on: COLO 205 colon
# [10] = tested on: DU-145 prostate
# [11] = tested on: K-562 leukemia
# [12] = tested on: MALME-3M melanoma
# [13] = tested on: MDA-MB-231 breast
# [14] = tested on: RXF 393 renal
# [15] = tested on: SF-268 CNS
# [16] = tested on: SF-295 CNS
# [17] = tested on: SF-539 CNS
# [18] = tested on: UACC-257 melanoma
# [19] = tested on: M14 melanoma
Structure (SMILES),growth [1],growth [2],growth [3],growth [4],growth [5],growth [6],growth [7],growth [8],growth [9],growth [10],growth [11],growth [12],growth [13],growth [14],growth [15],growth [16],growth [17],growth [18],growth [19]
N#Cc1c(Nc2ccccc2)nn2c(-c3ccc([N+](=O)[O-])cc3)ccnc12,100%,104%,102%,109%,99.3%,94.8%,94.4%,98.3%,107%,109%,112%,104%,102%,90.3%,100%,104%,100%,95.3%,106%
O=C(CSc1nc2ccccc2c(=O)n1-c1ccccc1)Nc1cccc(C(=O)/C=C/c2ccccc2Cl)c1,96.8%,97.1%,106%,118%,101%,97.4%,97.6%,105%,119%,105%,94.8%,113%,99.7%,96.7%,101%,102%,102%,112%,103%
O=S(=O)(Nc1ccc(I)cc1Cl)c1ccc(-c2cnc(C3CC3)o2)cc1,45.4%,62.5%,64.8%,52.7%,28.8%,34%,54.6%,40.4%,50.2%,50.2%,19.8%,47.3%,57.5%,-4.05% (active),58.9%,2.33% (active),21.4%,58.5%,29.6%
c1n[nH]cc1-c1nc2ccc3[nH]ncc3c2c2c1CCCC2,19%,29.1%,31.1%,14.7%,9.2% (active),2.99% (active),15.7%,16.9%,8.98% (active),20.4%,33.9%,11.5%,49.1%,-51.4% (active),27%,29.5%,11%,37.1%,7.13% (active)
COc1ccc(NCc2cn(-c3ccc(C(=O)O)cc3)nc2-c2cc(C(F)(F)F)cc(C(F)(F)F)c2)cc1,104%,107%,94%,104%,93.6%,94.4%,87.7%,102%,110%,103%,90.5%,86.8%,101%,111%,99.2%,102%,86.5%,105%,96.4%
CCCn1cnc2c(c1=N)C(c1ccc(Cl)cc1)c1sc3c(C)cccc3c1O2 (centres undefined),20.5%,62%,43.8%,44.2%,9.41% (active),-5.59% (active),29.1%,33.8%,1.53% (active),19.7%,7.73% (active),59.5%,28.6%,-4.19% (active),41.1%,-6.66% (active),-21.1% (active),86.5%,8.06% (active)
CC(C)(C)n1nnnc1C(Nc1cccc2c1OCO2)c1cc2cccc3ccc4cccc1c4c32 (centres undefined),87.4%,82.2%,96%,98.8%,88.8%,78.8%,81.3%,93.2%,103%,97.5%,75%,93.2%,80.5%,40.6%,78.7%,81.9%,93%,100%,97.8%
CC(C)c1ccc(NCc2cn(-c3ccc(C(=O)O)cc3)nc2-c2cc(C(F)(F)F)cc(C(F)(F)F)c2)cc1,83.2%,85.8%,85.1%,94.9%,83%,85%,79.8%,90.7%,96.5%,89.6%,79.8%,71%,91.8%,97.2%,88.1%,98.5%,83.6%,94.9%,86%
N#Cc1cccc(/C(N)=N/C(N)=N/c2nc3ccccc3s2)c1,27.7%,72%,48.5%,45%,22%,3.75% (active),60.8%,46%,17.4%,17.5%,12.7%,59.3%,37.3%,13%,56.5%,1.87% (active),4.08% (active),90.6%,20.8%
COc1cc2oc(-c3cccc(N)c3)cc(=O)c2c(OC)c1OC,110%,99.9%,102%,115%,106%,97.4%,101%,94.1%,126%,108%,107%,101%,100%,117%,104%,93.4%,99.6%,119%,111%
Cc1cc(-c2ccc(Cl)cc2)n(Cc2nnc(SCC(=O)Nc3ccc(S(N)(=O)=O)cc3)n2-c2ccc([N+](=O)[O-])cc2)n1,90.2%,85.1%,96%,104%,67.1%,90%,84.3%,109%,97%,101%,64.3%,92.9%,93.3%,75.9%,95.6%,73.4%,97%,98.5%,85.5%
CCNC(=O)N1CCc2cc(OC)c(OCCc3ccc(OC)c(N)c3)cc2C1c1cc(C)c(C)cc1C (centres undefined),41.8%,44.7%,53.6%,34.2%,4.34% (active),5.26% (active),19.6%,23.3%,55.9%,38.7%,20.5%,45.5%,53.1%,22.5%,40.7%,18.3%,26.4%,50%,27.9%
COc1cc(-c2nc(SC(C)C)n(C(C)C)c(=O)c2C#N)ccc1OCc1ccccc1,85%,87.4%,64.9%,79%,21%,84%,36.7%,34.4%,34.5%,99.1%,38.8%,82.4%,75.7%,91.1%,85.6%,80.3%,64.6%,101%,105%
CNC(=O)c1cc(Oc2ccc3nc(NC(=O)c4cc(N5CCOCC5)cc(C(F)(F)F)c4)sc3c2)ccn1,88.2%,85.4%,89.4%,89.3%,67.5%,81.6%,68.5%,80.3%,94%,86.1%,67.2%,87.1%,76.2%,-9.02% (active),86%,44.6%,91.5%,82.4%,77.5%
CCOC(=O)c1c(Nc2ccccc2)nn2c(-c3cccs3)ccnc12,92.7%,89%,94.4%,93.8%,92.3%,82.1%,95.2%,71%,92.7%,84.7%,59%,88.7%,81.3%,-6.08% (active),91.4%,84.1%,84.1%,108%,91.6%
Cc1ccc(NC(=O)N[C@@H](Cc2cc(F)cc(F)c2)C(=O)NC2C(=O)N3C[C@H](O)C[C@H]3C(=O)N3CCCC[C@H]3C(=O)N[C@@H](CO)C(=O)N3C[C@H](C)C[C@H]3C(=O)O[C@H]2C)c(F)c1 (some centres undefined),28.2%,8.45% (active),70.7%,48.3%,37.3%,26.9%,73.4%,93.6%,-11.9% (active),37.7%,27.9%,50.7%,38.8%,100%,35.5%,78.7%,43.5%,25.4%,58.4%
